Assay results published in the supplement of paper PMC12645437, “Orthogonal IMiD-Degron Pairs Induce Selective Protein Degradation in Cells” (ACS Chemical Biology, 2025).
In all, about 8,300 sequences were measured (“log2 fold change of degron read counts, EGFP-low vs EGFP+ sorted cells (limma voom), compound-induced degradation”: median about -1.1, highest 2% from about 3.2 on). For the sample, the highest values were picked, then their nearest neighbours and some sequences at random.

T1: CRBN, Q96SW2
T1 chain: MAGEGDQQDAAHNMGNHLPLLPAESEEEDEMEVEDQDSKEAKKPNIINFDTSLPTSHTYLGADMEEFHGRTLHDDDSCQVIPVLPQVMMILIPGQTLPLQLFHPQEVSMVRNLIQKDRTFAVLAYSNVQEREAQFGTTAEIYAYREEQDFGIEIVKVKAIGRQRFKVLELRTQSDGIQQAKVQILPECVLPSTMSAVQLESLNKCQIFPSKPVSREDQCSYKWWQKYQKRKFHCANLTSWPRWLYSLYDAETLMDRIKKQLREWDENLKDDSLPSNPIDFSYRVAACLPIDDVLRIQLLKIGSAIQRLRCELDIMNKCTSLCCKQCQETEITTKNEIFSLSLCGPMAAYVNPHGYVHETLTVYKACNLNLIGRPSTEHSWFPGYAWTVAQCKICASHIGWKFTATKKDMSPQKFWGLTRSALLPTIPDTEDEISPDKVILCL


Biological target: T1, CRBN, Q96SW2
Assay: log2 fold change of degron read counts, EGFP-low vs EGFP+ sorted cells (limma voom), compound-induced degradation; higher = more compound-induced degradation of the degron-EGFP fusion; degrons are variants of IKZF1/3 zinc finger 2; compound dose not given here
Conditions: Jurkat, 18 h
[1] = compound: compound 19 (5-tert-butyl-thalidomide)
[2] = compound: compound 22 (5-morpholino-thalidomide)
[3] = compound: compound 33 (diphenyl IMiD analogue)
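Also: pooled lentiviral library of zinc finger degron-EGFP fusions in mCherry-positive Jurkat cells, FACS-sorted after compound exposure, with degron abundance counted by next-generation sequencing.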

Sequence	log2 fold change of degron read counts [1]	log2 fold change of degron read counts [2]	log2 fold change of degron read counts [3]	log2 fold change of degron read counts (compound: thalidomide)
FQCNQCGANFTQKGNLLRHIKL [46F_47Q_49N_50Q_52G_53A_54N_55F_67L_, Q9UKT9]	-2.24	-1.57	-1.76	-0.0144
FSCDQCGALFTQKGNLLRHIKL [46F_47S_49D_50Q_52G_53A_54L_55F_67L_, Q9UKT9]	-2.6	-3.3	-0.185	-3.02
FNCSVCGHNFTQKGNLLRHIKL [46F_47N_49S_50V_52G_53H_54N_55F_67L_, Q9UKT9]	-2.71	-4.15	-3.1	-2.83
FWCPICGHYFTQKGNLLRHIKL [46F_47W_49P_50I_52G_53H_54Y_55F_67L_, Q9UKT9]	-0.542	-0.321	-0.506	-0.28
FKCNVCGAEFTQKGNLLRHIKL [46F_47K_49N_50V_52G_53A_54E_55F_67L_, Q9UKT9]	-3.18	-3.1	-3.12	-2.1
FHCPICGATFTQKGNLLRHIKL [46F_47H_49P_50I_52G_53A_54T_55F_67L_, Q9UKT9]	1.64	1.89	1.62	0.481
FECEVCGAPFTQKGNLLRHIKL [46F_47E_49E_50V_52G_53A_54P_55F_67L_, Q9UKT9]	1.65	-1.41	0.683	1.6
FMCEVCGAPFTQKGNLLRHIKL [46F_47M_49E_50V_52G_53A_54P_55F_67L_, Q9UKT9]	2.75	3.55	3.12	2.6
FKCEVCGAPFTQKGNLLRHIKL [46F_47K_49E_50V_52G_53A_54P_55F_67L_, Q9UKT9]	2.02	1.13	-1.28	1.95
